Inconclusive results are not listed. Activity calls are given as the source filed them. Unless noted, calls follow the shape of the dose curve; as a rule, active = well fitted curve in the direction sought with a large enough effect in the repeat runs; inconclusive = weak or mixed curves; inactive = no such curve, though single readings can be large; an effect the other way counts as inactive or inconclusive.
How the values were obtained:
[1] = target: Acetylcholinesterase (Homo sapiens) (UniProt P22303); experiment: Acetylcholinesterase (AChE) small molecule antagonists: colormetric cell-based qHTS assay (AID 1347395; calls by dose curve; also: nearly all actives have a fitted effect of over 30% in size)
Sequence of Acetylcholinesterase (Homo sapiens) (P22303 whole entry, looked up): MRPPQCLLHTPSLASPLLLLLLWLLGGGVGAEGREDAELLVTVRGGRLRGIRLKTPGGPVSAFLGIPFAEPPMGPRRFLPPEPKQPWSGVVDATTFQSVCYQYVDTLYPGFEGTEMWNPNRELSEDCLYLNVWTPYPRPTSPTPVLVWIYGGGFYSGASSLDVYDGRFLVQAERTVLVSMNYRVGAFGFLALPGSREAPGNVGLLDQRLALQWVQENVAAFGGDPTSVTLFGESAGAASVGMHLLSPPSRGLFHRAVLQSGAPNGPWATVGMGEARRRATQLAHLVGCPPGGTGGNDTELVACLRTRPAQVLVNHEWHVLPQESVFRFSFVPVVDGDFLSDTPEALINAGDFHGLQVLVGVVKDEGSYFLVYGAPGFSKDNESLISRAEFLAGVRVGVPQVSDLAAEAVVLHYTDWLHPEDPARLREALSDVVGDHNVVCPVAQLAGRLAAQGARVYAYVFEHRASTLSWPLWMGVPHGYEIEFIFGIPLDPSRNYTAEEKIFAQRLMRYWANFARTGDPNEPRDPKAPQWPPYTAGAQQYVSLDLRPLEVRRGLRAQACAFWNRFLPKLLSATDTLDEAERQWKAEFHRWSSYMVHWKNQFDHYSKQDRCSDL
Procedure, shortened: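 Neuroblastoma line SH-SY5Y supplied the enzyme; cells were preincubated with compound for 30 min at 37 C and 5% CO2. Acetylthiocholine with DTNB was then added for 90 min at 37 C, and thiocholine was measured by colour.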

[2] = target: Acetylcholinesterase (Homo sapiens) (UniProt P22303); experiment: Acetylcholinesterase (AChE) small molecule antagonists: enzyme-based qHTS assay (AID 1347397; calls by dose curve; also: nearly all actives have a fitted effect of over 55% in size); details: Potency: AChE enzyme activity inhibition
Procedure, shortened: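 Enzyme inhibition was scored from DTNB-detected thiocholine formed by recombinant human AChE acting on acetylthiocholine. The 30 min compound preincubation and 10 min substrate reaction were both run at room temperature, with DMSO as vehicle control.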

[3] = target: Acetylcholinesterase (Homo sapiens) (UniProt P22303); experiment: Acetylcholinesterase (AChE) small molecule antagonists: fluorescence cell-based qHTS assay (AID 1347398; calls by dose curve; also: nearly all actives have a fitted effect of over 50% in size); details: Potency: AChE activity
Procedure, shortened: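 Endogenous acetylcholinesterase of SH-SY5Y neuroblastoma cells is measured in situ. After overnight attachment and 30 min compound exposure, cells receive acetylthiocholine and Thiolite Green; fluorescence is read after 40 min at room temperature.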

[4] = target: Acetylcholinesterase (Homo sapiens) (UniProt P22303); experiment: Acetylcholinesterase (AChE) small molecule antagonists: enzyme-based qHTS assay with human liver microsomes (AID 1347399; calls by dose curve; also: nearly all actives have a fitted effect of over 60% in size); details: Potency: qHTS inhibition
Procedure, shortened: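 Recombinant human AChE (50 mU/mL in the enzyme mix) and human liver microsomes (0.25 mg/mL final) were preincubated with compound and NADPH (0.25 mg/mL final) for 30 min at 37 C. Acetylthiocholine/DTNB was then added; thiocholine was read colorimetrically after 10 min at room temperature.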

[5] = target: Cytochrome P450 2D6 (Homo sapiens) (UniProt P10635); experiment: Cytochrome P450 Family 2 Subfamily D Member 6 (CYP2D6) small molecule antagonists: luciferase reporter qHTS assay (AID 1671196); also: nearly all actives have a fitted effect of over 50% in size; also: potency is read from the fitted curve at half-maximal effect; as to activity change, negative = inhibition: series mostly up to about 120 µM
Sequence of Cytochrome P450 2D6 (Homo sapiens) (P10635 whole entry, looked up): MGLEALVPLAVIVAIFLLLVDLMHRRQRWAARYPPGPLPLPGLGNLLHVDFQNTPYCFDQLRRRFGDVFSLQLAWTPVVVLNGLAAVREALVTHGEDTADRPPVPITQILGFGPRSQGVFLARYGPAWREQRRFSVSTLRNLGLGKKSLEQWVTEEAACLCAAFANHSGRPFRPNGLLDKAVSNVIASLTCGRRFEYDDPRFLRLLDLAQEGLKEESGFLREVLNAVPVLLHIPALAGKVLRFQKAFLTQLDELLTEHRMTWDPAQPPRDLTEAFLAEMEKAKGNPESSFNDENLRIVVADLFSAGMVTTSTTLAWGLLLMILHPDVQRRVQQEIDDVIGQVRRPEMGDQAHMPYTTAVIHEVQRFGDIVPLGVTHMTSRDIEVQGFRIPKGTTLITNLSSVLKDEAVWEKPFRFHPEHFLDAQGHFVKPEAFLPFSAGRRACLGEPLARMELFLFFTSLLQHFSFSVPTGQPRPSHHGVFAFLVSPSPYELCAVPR
Procedure, shortened: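 Cell-free P450-Glo system: CYP2D6 with proluciferin substrate was pre-incubated with compound for 10 min, then reacted with NADPH regeneration for 1 h at room temperature. Luciferin product was detected after 20 min, and data were reported as relative luminescence units.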

[6] = target: Cytochrome P450 2C19 (Homo sapiens) (UniProt P33261); experiment: Cytochrome P450 Family 2 Subfamily C Member 19 (CYP2C19) small molecule antagonists: luciferase reporter qHTS assay (AID 1671197); also: nearly all actives have a fitted effect of over 65% in size; also: potency is read from the fitted curve at half-maximal effect; as to activity change, negative = inhibition: series mostly up to about 120 µM
Sequence of Cytochrome P450 2C19 (Homo sapiens) (P33261 whole entry, looked up): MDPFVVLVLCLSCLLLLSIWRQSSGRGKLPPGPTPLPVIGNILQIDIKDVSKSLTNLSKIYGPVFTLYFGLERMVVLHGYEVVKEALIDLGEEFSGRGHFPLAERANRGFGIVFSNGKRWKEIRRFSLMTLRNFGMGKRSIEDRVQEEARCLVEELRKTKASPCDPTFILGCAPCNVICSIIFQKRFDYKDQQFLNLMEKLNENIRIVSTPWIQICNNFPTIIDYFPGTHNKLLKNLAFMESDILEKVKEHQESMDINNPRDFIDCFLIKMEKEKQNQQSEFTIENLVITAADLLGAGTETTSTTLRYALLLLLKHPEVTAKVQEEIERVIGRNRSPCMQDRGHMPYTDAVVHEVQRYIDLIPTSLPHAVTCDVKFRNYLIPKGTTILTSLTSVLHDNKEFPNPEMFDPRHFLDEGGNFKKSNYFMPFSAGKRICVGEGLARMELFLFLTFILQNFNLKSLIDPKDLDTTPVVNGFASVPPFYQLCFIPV
Procedure, shortened: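 Luminescent readout of CYP2C19 activity: luciferin product detected 20 min after adding detection reagent. Before that, compound and enzyme-substrate mix preincubated 10 min at room temperature; NADPH-regenerating system started a 1 h, 37C reaction. Ketoconazole as positive control.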

[7] = target: Cytochrome P450 2C9 (Homo sapiens) (UniProt P11712); experiment: Cytochrome P450 Family 2 Subfamily C Member 9 (CYP2C9) small molecule antagonists: luciferase reporter qHTS assay (AID 1671198); also: nearly all actives have a fitted effect of over 50% in size; also: potency is read from the fitted curve at half-maximal effect; as to activity change, negative = inhibition: series mostly up to about 120 µM
Sequence of Cytochrome P450 2C9 (Homo sapiens) (P11712 whole entry, looked up): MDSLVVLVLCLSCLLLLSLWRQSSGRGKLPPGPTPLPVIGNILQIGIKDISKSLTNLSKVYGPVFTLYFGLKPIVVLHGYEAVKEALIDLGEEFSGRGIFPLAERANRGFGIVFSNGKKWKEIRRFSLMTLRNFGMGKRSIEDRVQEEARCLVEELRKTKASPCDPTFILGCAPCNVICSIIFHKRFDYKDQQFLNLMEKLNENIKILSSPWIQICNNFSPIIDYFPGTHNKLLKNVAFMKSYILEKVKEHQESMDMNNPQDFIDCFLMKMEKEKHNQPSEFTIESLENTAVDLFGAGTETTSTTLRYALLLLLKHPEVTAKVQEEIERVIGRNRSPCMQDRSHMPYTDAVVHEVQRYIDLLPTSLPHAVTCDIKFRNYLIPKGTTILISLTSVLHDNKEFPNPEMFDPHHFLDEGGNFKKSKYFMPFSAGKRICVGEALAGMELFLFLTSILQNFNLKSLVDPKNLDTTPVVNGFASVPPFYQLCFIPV
Procedure, shortened: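 P450-Glo proluciferin substrate with CYP2C9 enzyme; 10 min RT preincubation, then NADPH regeneration 1 h at 37C; luciferin detection reagent 20 min RT, luminescence in relative luminescence units.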

[8] = target: Cytochrome P450 1A2 (Homo sapiens) (UniProt P05177); experiment: Cytochrome P450 Family 1 Subfamily A Member 2 (CYP1A2) small molecule antagonists: luciferase reporter qHTS assay (AID 1671199); also: nearly all actives have a fitted effect of over 50% in size; also: potency is read from the fitted curve at half-maximal effect; as to activity change, negative = inhibition: series mostly up to about 120 µM
Sequence of Cytochrome P450 1A2 (Homo sapiens) (P05177 whole entry, looked up): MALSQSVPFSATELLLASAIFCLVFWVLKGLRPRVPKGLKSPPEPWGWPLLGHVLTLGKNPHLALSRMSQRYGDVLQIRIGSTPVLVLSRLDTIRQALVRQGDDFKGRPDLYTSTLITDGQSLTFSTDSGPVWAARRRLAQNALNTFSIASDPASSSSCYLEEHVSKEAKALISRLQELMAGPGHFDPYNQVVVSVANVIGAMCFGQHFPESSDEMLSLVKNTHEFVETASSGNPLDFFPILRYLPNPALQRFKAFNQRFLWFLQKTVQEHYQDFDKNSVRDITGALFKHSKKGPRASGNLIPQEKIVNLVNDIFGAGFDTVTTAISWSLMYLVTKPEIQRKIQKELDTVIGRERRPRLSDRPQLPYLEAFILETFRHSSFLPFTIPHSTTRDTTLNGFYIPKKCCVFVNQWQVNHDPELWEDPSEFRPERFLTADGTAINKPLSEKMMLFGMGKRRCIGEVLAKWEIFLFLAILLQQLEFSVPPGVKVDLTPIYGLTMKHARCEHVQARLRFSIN
Procedure, shortened: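 P450-Glo CYP1A2 enzyme–proluciferin substrate mix with compound 10 min at room temperature, then NADPH regeneration 1 h at room temperature. Luciferin detection reagent added, luminescence read after 20 min; furafylline positive control.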

[9] = target: Voltage-gated inwardly rectifying potassium channel KCNH2 (Homo sapiens) (UniProt Q12809); experiment: Human Ether-a-go-go-Related Gene (hERG) channel small molecule antagonists: fluorescence cell-based qHTS assay (AID 1671200); also: nearly all actives have a fitted effect of over 50% in size; also: potency is read from the fitted curve at half-maximal effect;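 as to activity change, negative = inhibition: hERG-expressing U2OS cells given a thallium stimulus after FluxOR II dye loading; series mostly up to about 77 µM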
Sequence of Voltage-gated inwardly rectifying potassium channel KCNH2 (Homo sapiens) (Q12809 whole entry, looked up): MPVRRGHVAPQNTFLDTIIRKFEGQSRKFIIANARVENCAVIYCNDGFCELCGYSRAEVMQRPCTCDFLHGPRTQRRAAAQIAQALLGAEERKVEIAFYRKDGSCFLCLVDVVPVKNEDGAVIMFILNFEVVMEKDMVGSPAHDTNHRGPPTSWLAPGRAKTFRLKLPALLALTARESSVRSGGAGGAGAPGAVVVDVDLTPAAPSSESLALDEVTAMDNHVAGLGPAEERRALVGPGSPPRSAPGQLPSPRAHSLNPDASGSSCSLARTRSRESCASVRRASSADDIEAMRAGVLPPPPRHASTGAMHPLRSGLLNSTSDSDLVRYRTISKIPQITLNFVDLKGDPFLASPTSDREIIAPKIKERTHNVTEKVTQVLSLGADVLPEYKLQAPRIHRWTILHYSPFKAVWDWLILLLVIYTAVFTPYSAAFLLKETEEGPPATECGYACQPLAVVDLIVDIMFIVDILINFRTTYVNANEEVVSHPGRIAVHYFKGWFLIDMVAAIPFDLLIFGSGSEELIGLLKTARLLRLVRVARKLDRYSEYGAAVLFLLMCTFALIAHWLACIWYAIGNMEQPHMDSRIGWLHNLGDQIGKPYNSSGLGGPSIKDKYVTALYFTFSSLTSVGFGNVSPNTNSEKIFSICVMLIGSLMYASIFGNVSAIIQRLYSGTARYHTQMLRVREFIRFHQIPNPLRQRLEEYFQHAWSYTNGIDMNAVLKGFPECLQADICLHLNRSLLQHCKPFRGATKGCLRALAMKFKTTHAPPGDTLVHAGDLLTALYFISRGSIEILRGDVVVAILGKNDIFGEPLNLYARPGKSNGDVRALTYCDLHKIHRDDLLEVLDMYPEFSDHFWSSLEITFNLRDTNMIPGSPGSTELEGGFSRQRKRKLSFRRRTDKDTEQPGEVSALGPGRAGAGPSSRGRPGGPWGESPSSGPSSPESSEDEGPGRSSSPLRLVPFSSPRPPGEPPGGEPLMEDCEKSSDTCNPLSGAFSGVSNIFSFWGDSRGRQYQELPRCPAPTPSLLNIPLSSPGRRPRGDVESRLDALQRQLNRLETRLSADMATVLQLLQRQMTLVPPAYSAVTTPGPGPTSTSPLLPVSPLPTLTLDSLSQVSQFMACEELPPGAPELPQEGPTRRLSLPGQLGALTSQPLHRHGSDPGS
Procedure, shortened: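 Measured: Tl+ flux via fluorescence (480/540 nm) in hERG-expressing U2OS cells after 1 h dye loading at room temperature.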

[10] = target: Cytochrome P450 3A4 (Homo sapiens) (UniProt P08684); experiment: Cytochrome P450 Family 3 Subfamily A Member 4 (CYP3A4) small molecule antagonists: luciferase reporter qHTS assay (AID 1671201); also: nearly all actives have a fitted effect of over 50% in size; also: potency is read from the fitted curve at half-maximal effect; as to activity change, negative = inhibition: series mostly up to about 120 µM
Sequence of Cytochrome P450 3A4 (Homo sapiens) (P08684 whole entry, looked up): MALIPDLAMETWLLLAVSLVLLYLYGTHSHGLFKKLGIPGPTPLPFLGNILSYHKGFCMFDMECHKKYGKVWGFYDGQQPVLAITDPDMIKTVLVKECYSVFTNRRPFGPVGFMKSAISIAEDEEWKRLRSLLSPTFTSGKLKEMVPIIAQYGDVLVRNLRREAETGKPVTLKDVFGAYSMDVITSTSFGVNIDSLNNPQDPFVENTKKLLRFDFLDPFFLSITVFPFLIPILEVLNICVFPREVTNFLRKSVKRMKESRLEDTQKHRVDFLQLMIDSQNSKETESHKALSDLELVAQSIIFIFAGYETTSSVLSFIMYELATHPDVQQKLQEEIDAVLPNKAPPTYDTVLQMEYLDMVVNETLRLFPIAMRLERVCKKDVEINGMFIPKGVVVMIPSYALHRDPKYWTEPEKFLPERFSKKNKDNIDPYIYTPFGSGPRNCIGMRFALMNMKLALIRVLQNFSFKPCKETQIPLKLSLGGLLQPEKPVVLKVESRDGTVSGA
Procedure, shortened: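 Setup: enzyme-substrate mix, compound pin transfer, 10 min RT. Reaction: NADPH regeneration solution, 1 h RT. Readout: detection reagent stops turnover, luminescence measured after 20 min, expressed in relative luminescence units.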
% is scaled to controls: 0 for no effect and ±100 for the full control effect.

CCCCCCCCCC(=O)O[C@H]1CC[C@H]2[C@@H]3CCC4=CC(=O)CC[C@@H]4[C@H]3CC[C@]12C
active: Potency [6] 21.9 µM | Potency [7] 15.5 µM
inactive: Potency [1] | Potency [2] | Potency [3] | Potency [4] | Potency [5] | Potency [8] | Potency [9]

CCC(Cl)CCl (centres undefined)
inactive: Potency [1] | Potency [2] | Potency [3] | Potency [4] | Potency [5] | Potency [6] | Potency [7] | Potency [8] | Potency [9] | Potency [10]

CC(C)(OO)c1ccccc1
inactive: Potency [1] | Potency [2] | Potency [3] | Potency [4] | Potency [5] | Potency [9]
active: Potency [6] 35.6 µM | Potency [7] 39.9 µM | Potency [8] 25.2 µM

CC(C)(C)c1cc([N+](=O)[O-])cc([N+](=O)[O-])c1O
inactive: Potency [1] | Potency [2] | Potency [3] | Potency [4] | Potency [5] | Potency [9]
active: Potency [6] 56.2 µM | Potency [7] 17.8 µM | Potency [8] 56.2 µM

Clc1ccc(C(OCCN2CCCCC2)c2ccccc2)cc1 (centres undefined)
inactive: Potency [1] | Potency [2] | Potency [3] | Potency [4] | Potency [7]
active: Potency [5] 0.174 µM | Potency [6] 24.5 µM

O=C(O)c1ccccc1C(=O)Nc1cccc2ccccc12
active: Potency [5] 31.7 µM | Potency [6] 15.9 µM | Potency [7] 17.8 µM | Potency [8] 12.6 µM
inactive: Potency [1] | Potency [2] | Potency [3] | Potency [4] | Potency [9]

CCCN(CC1CC1)c1c([N+](=O)[O-])cc(C(F)(F)F)cc1[N+](=O)[O-]
active: Potency [6] 20 µM | Potency [7] 31.7 µM
inactive: Potency [1] | Potency [2] | Potency [3] | Potency [4] | Potency [5]

O=C(O)COc1ccc(Cl)cc1
inactive: Potency [1] | Potency [2] | Potency [3] | Potency [4] | Potency [5] | Potency [6]

O=C(O)CC(Cl)C(=O)O (centres undefined)
inactive: Potency [1] | Potency [2] | Potency [3] | Potency [4] | Potency [5] | Potency [6] | Potency [7] | Potency [8] | Potency [9] | Potency [10]

O=S1(=O)OC(c2cc(Br)c(O)c(Br)c2)(c2cc(Br)c(O)c(Br)c2)c2ccccc21
inactive: Potency [1] | Potency [2] | Potency [3] | Potency [4] | Potency [9]
active: Potency [5] 58 µM | Potency [6] 73 µM | Potency [7] 16.3 µM | Potency [8] 32.6 µM

CCCC(Cn1cncn1)c1ccc(Cl)cc1Cl (centres undefined)
inactive: Potency [1] | Potency [2] | Potency [3] | Potency [4] | Potency [9] | Potency [10]
active: Potency [5] 31.7 µM | Potency [6] 0.142 µM | Potency [7] 5.64 µM | Potency [8] 22.4 µM

O=C(NCc1cccnc1)Nc1ccc([N+](=O)[O-])cc1
active: Potency [5] 35.6 µM | Potency [6] 2 µM | Potency [7] 5.03 µM | Potency [8] 17.8 µM | Potency [10] 0.796 µM
inactive: Potency [1] | Potency [2] | Potency [3] | Potency [4] | Potency [9]

CN1C(=O)NC(=O)C(C)(C2=CCCCC2)C1=O (centres undefined)
inactive: Potency [1] | Potency [2] | Potency [3] | Potency [4] | Potency [5] | Potency [6] | Potency [7] | Potency [8] | Potency [9] | Potency [10]

Cn1sc(Cl)cc1=O
inactive: Potency [1] | Potency [2] | Potency [3] | Potency [4] | Potency [5] | Potency [6] | Potency [9] | Potency [10]
active: Potency [7] 71 µM

CO/N=C(/C(=O)OC)c1ccccc1COc1ccccc1C
inactive: Potency [1] | Potency [2] | Potency [3] | Potency [4] | Potency [5] | Potency [10]
active: Potency [6] 0.633 µM | Potency [7] 28.3 µM | Potency [8] 20 µM

CC(Cl)Cl
inactive: Potency [1] | Potency [2] | Potency [3] | Potency [4] | Potency [5] | Potency [6] | Potency [7] | Potency [9] | Potency [10]

O=C(Nc1ccccc1)Nc1cnns1
inactive: Potency [1] | Potency [2] | Potency [3] | Potency [4]
active: Potency [5] 31.7 µM | Potency [6] 39.9 µM | Potency [7] 35.6 µM | Potency [8] 3.56 µM | Potency [10] 3.56 µM

IC(I)=C(I)I
active: Potency [6] 7.1 µM | Potency [7] 3.56 µM | Potency [8] 10 µM
inactive: Potency [1] | Potency [2] | Potency [3] | Potency [4] | Potency [5] | Potency [9] | Potency [10]

O=C1NCN(c2ccccc2)C12CCN(CCCOc1ccc(F)cc1)CC2
active: Potency [5] 0.347 µM | Potency [9] 0.601 µM
inactive: Potency [1] | Potency [2] | Potency [3] | Potency [4] | Potency [6] | Potency [7] | Potency [8] | Potency [10]

Cc1ccccc1C(=O)Nc1cccc(OC(C)C)c1
active: Potency [6] 7.96 µM | Potency [7] 22.4 µM | Potency [8] 5.64 µM
inactive: Potency [1] | Potency [2] | Potency [3] | Potency [4] | Potency [5] | Potency [10]

CCCCC(CC)COP(=O)(Oc1ccccc1)Oc1ccccc1 (centres undefined)
active: Potency [6] 2.83 µM | Potency [7] 3.99 µM | Potency [8] 25.2 µM | Potency [10] 5.64 µM
inactive: Potency [1] | Potency [2] | Potency [3] | Potency [4] | Potency [5]

c1ccc(CN2CCNCC2)cc1
inactive: Potency [1] | Potency [2] | Potency [3] | Potency [4] | Potency [6] | Potency [7] | Potency [8] | Potency [9] | Potency [10]
active: Potency [5] 17.2 µM

NCC(CC(=O)O)c1ccc(Cl)cc1 (centres undefined)
inactive: activity, negative = inhibition [1] 4.84% [at 0.435 µM] | activity change, negative = inhibition [2] 1.42% [at 0.435 µM] | activity change, negative = inhibition [3] 5.21% [at 0.439 µM] | activity change, negative = inhibition [4] -0.275% [at 0.435 µM] | activity change, negative = inhibition [5] -6.8% [at 0.435 µM] | activity change, negative = inhibition [6] -14.5% [at 0.435 µM] | activity change, negative = inhibition [7] 1.42% [at 0.435 µM] | activity change, negative = inhibition [8] 12.7% [at 0.435 µM] | activity change, negative = inhibition [9] -9.45% [at 0.29 µM] | activity change, negative = inhibition [10] 4.59% [at 0.435 µM]
